The results in this text go back to PubChem BioAssay (NCI).

Among the test systems are SK-MEL-2 melanoma; EKVX NSCLC; SN12C renal; UO-31 renal; TK-10 renal; ACHN renal; CAKI-1 renal; A498 renal; MOLT-4 leukemia; SR leukemia; OVCAR-8 ovarian; OVCAR-4 ovarian; SK-OV-3 ovarian; IGROV1 ovarian; OVCAR-3 ovarian; HS 578T breast; NCI/ADR-RES ovarian; RPMI-8226 leukemia; OVCAR-5 ovarian; CCRF-CEM leukemia.
Holding throughout (assay): NCI-60 one-dose screen, 48 h (100 = growth as untreated, 0 = no growth, -100 = all killed)
Holding throughout (details): 10 µM unless noted

The panel holds about 83,000 compounds, 20% with a hit somewhere; the sample as a whole holds those more often.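 Results are percent growth after 48 hours of single-concentration exposure. 100 means growth as in untreated cells, lower positive values show inhibition; negative values down to -100 show cell death.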 Values without a mark were called inactive. Calls of active or inactive are those of the source. How the source made its calls: active means growth percent below 10; inactive means the rest.

As for `Cc1ccc(N(C(=O)CCc2c[nH]c3ccccc23)[C@H](C(=O)Nc2ccc(Cl)cc2)c2cccc([N+](=O)[O-])c2)cc1`, the growth with SK-MEL-2 melanoma is 105%; with EKVX NSCLC, 93%; in the assay with SN12C renal, 87.2%; with UO-31 renal, 47.4%; in the assay on TK-10 renal, 116%; in the assay with ACHN renal, 61%. Further, the growth with CAKI-1 renal was 80.5%; with A498 renal, 58.6%; with MOLT-4 leukemia it was 70.8%; with SR leukemia, 72.9%; in the assay on OVCAR-8 ovarian, 87.8%; with OVCAR-4 ovarian, 99.1%. Further, the growth is 90.8% in the assay with SK-OV-3 ovarian; 78.7% in the assay with IGROV1 ovarian; 96.9% with OVCAR-3 ovarian; 82.3% in the assay on HS 578T breast; 70.1% in the assay on NCI/ADR-RES ovarian.

Consider `Cc1c2c(c(C)c3c1oc1cc(O)ccc13)C(=O)N(CCN1CCCCC1)C2=O`, for which the growth with SK-MEL-2 melanoma is 105%; with EKVX NSCLC, 101%; in the assay with SN12C renal it was 85.9%; with UO-31 renal, 74.9%; in the assay on TK-10 renal it was 96.7%; with ACHN renal, 84.3%. For the same compound, the growth in the assay with CAKI-1 renal is 76.3%; with A498 renal, 106%; in the assay on MOLT-4 leukemia it was 80.4%; in the assay with RPMI-8226 leukemia, 74.6%; with OVCAR-8 ovarian, 64.2%; with OVCAR-5 ovarian, 114%. In addition, the growth in the assay on OVCAR-4 ovarian was 94.1%; with SK-OV-3 ovarian, 105%; with IGROV1 ovarian it was 82.8%; in the assay on OVCAR-3 ovarian, 99.1%; in the assay with HS 578T breast it was 89.8%; with NCI/ADR-RES ovarian, 81.7%.

With `N#Cc1c(-c2cccc(Cl)c2)cc(-c2cccc(F)c2)[nH]c1=O`, the growth in the assay on SK-MEL-2 melanoma is 102%; in the assay with EKVX NSCLC, 95.1%; in the assay with SN12C renal, 91.1%; with UO-31 renal it was 80.7%; with TK-10 renal, 94%; with ACHN renal it was 90.3%. For the same compound, the growth was 89.6% in the assay with CAKI-1 renal; 59.4% with A498 renal; 104% in the assay on SR leukemia; 65.4% in the assay on RPMI-8226 leukemia; 93.5% in the assay on OVCAR-8 ovarian; 95.8% with OVCAR-5 ovarian. Also, the growth with OVCAR-4 ovarian is 83.7%; with SK-OV-3 ovarian it was 102%; in the assay on IGROV1 ovarian, 94.4%; in the assay on OVCAR-3 ovarian it was 92.7%; in the assay on HS 578T breast it was 81.9%; in the assay with NCI/ADR-RES ovarian it was 98%.

In the case of `CCOC(CN=Cc1cc(C)c2[nH]c3ccccc3c2c1C)OCC`, the growth is 91.4% with SK-MEL-2 melanoma; 105% in the assay with EKVX NSCLC; 99.1% in the assay on SN12C renal; 94.3% in the assay on UO-31 renal; 83.3% in the assay on TK-10 renal; 106% in the assay on ACHN renal. Besides, the growth was 105% in the assay with CAKI-1 renal; 37.5% with A498 renal; 81.2% with MOLT-4 leukemia; 88.7% with RPMI-8226 leukemia; 94.7% in the assay with OVCAR-8 ovarian; 83.4% with OVCAR-5 ovarian. The growth is 97.8% in the assay with OVCAR-4 ovarian; 111% with SK-OV-3 ovarian; 102% with IGROV1 ovarian; 104% in the assay on OVCAR-3 ovarian; 123% with HS 578T breast; 101% with NCI/ADR-RES ovarian.

Turning to `Cn1ccc2c(c1=O)C(=O)c1nccc3c1c-2nc1ccccc13`, the growth in the assay on EKVX NSCLC was 86.9%; in the assay with SN12C renal, 66.8%; with UO-31 renal it was 46.2%; with TK-10 renal, 1.92% (active); in the assay on ACHN renal it was 21.3%; in the assay with CAKI-1 renal it was 61%. In addition, the growth with A498 renal was 87.6%; in the assay with CCRF-CEM leukemia, -12.8% (active); in the assay with MOLT-4 leukemia, 34.5%; in the assay on RPMI-8226 leukemia, -29% (active); in the assay with OVCAR-8 ovarian it was -58.5% (active); with OVCAR-5 ovarian, 69%. In addition, the growth with OVCAR-4 ovarian was -44.9% (active); with SK-OV-3 ovarian, 92.3%; in the assay on IGROV1 ovarian, 44.6%; with OVCAR-3 ovarian, -96.3% (active); with HS 578T breast, 96.8%; in the assay on NCI/ADR-RES ovarian, 41%.

As to `CN(C)c1ccc(-c2ccc3[nH]c(=O)nc(-c4ccccc4)c3c2)cn1`, the growth in the assay with SK-MEL-2 melanoma was 22.8%; in the assay with EKVX NSCLC it was 58.5%; in the assay with SN12C renal it was 50.7%; in the assay with UO-31 renal, 53%; in the assay on TK-10 renal it was 82.8%; in the assay on ACHN renal, 47.9%. For the same compound, the growth with CAKI-1 renal is 49.6%; in the assay on A498 renal, 52.3%; in the assay on SR leukemia, 16.2%; in the assay on RPMI-8226 leukemia, 56.5%; in the assay with OVCAR-8 ovarian it was 63.8%; in the assay on OVCAR-5 ovarian, 65.9%. In addition, the growth in the assay with OVCAR-4 ovarian is 70.4%; with SK-OV-3 ovarian, 63.5%; with IGROV1 ovarian it was 49.7%; in the assay with OVCAR-3 ovarian, 5.38% (active); with HS 578T breast, 55.6%; in the assay with NCI/ADR-RES ovarian, 49.4%.

On to `COc1ccc(C(=O)/C=C/c2c(C(F)(F)F)nc3sccn23)cc1OC`, for which the growth in the assay on SK-MEL-2 melanoma is 80.4%; in the assay with EKVX NSCLC, 37.1%; with SN12C renal it was 29%; with UO-31 renal, 61.1%; in the assay on TK-10 renal, 58.1%; with ACHN renal it was 26.5%. Moreover, the growth in the assay on CAKI-1 renal was 2.75% (active); in the assay with A498 renal it was 94.7%; in the assay on MOLT-4 leukemia, -16.6% (active); in the assay with OVCAR-8 ovarian, 18.6%; in the assay on OVCAR-5 ovarian, 44.6%; in the assay on OVCAR-4 ovarian, 25.5%. The growth in the assay with SK-OV-3 ovarian was 9.87% (active); in the assay on IGROV1 ovarian, 81.9%; in the assay with OVCAR-3 ovarian, -33.9% (active); in the assay on HS 578T breast, -5.99% (active); in the assay with NCI/ADR-RES ovarian, 4.94% (active).

Turning to `Cc1c(O)cc(-c2cnc(N/N=C\c3ccc(Cl)cc3)s2)c(O)c1C`, the growth in the assay with SK-MEL-2 melanoma is 101%; in the assay on EKVX NSCLC, 64.3%; in the assay with SN12C renal, 87.5%; in the assay on UO-31 renal, 75.5%; with TK-10 renal, 120%; in the assay with ACHN renal, 100%. Besides, the growth is 92% with CAKI-1 renal; 103% in the assay with A498 renal; 58.3% in the assay on SR leukemia; 41.5% in the assay on RPMI-8226 leukemia; 60.7% in the assay with OVCAR-8 ovarian; 102% with OVCAR-5 ovarian. In addition, the growth in the assay with OVCAR-4 ovarian is 61.7%; with SK-OV-3 ovarian it was 104%; in the assay on IGROV1 ovarian it was 83.5%; in the assay on OVCAR-3 ovarian it was 90.3%; in the assay with HS 578T breast, 77.6%; with NCI/ADR-RES ovarian it was 80.5%.
